Results on 29 compounds are retold here after PubChem BioAssay (NCATS).

Test [1] concerns Zika virus NS2B-NS3 protease (unlinked complex). Put plainly: Primary screen GU Rhodamine qHTS for Zika virus inhibitors: Unlinked NS2B-NS3 protease assay (AID 1347159). Also: nearly all actives have a fitted effect of over 60% in size. Also: potency is read from the fitted curve at half-maximal effect. In short, it runs like this:
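In dose–response format, inhibition of unlinked protease (25 nM) was measured with 1.5 microM bis-peptide Rhodamine110 substrate. Aprotinin served as the intraplate control.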
(In qHTS, concentration-response curves come from the screen itself.)

Test [2] has as its system Zika virus NS2B-NS3 protease (linked construct). The experiment in a line: Primary screen NINDS Rhodamine qHTS for Zika virus inhibitors (AID 1347160). Also: nearly all actives have a fitted effect of over 55% in size. The procedure, abridged: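 Each compound, titrated, sat 15 min with 25 nM linked protease before 1.5 microM Rhodamine110 substrate went in. Fluorescence gain over the next 15 min, in pH 8.0 Tris with Tween 20, gave Hill-fitted curves.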

Structures are written as SMILES. Records with an inconclusive call do not appear. Where a call stands in place of a potency, no number is given. Values without a mark were called inactive. Calls of active or inactive are those of the source. Calls follow the shape of the dose curve; as a rule, active = well fitted inhibition curve with a large enough effect; inconclusive = small, poorly fitted or top-dose-only effect; inactive = no such curve, though single readings can be large or run the other way.

With `C[C@H]1CC[C@@]2(OC1)O[C@H]1CC3C4CC[C@H]5C[C@@H](O)[C@H](O)C[C@]5(C)C4=CC(=O)[C@]3(C)[C@H]1[C@@H]2C` (stereo partly drawn), the Potency result in test [1] and in test [2] was “inactive” each time.
`Cc1cc(C)c2c(N)c(C(=O)NCc3ccc(Cl)cc3)sc2n1`: the Potency entry in test [1] and in test [2] was “inactive” each time.
Consider `COc1ccc(N(C)c2nc(C)nc3ccccc23)cc1`, for which the Potency result in test [1] and in test [2] was “inactive” in each case.
For the compound `CC(=O)c1cc2c(cc1O)OC(C)(C)C=C2`, the Potency result in test [1] and in test [2] was “inactive” throughout.
As for `C[C@@H]1C[C@@H](O)[C@@]23CO[C@@H](O)[C@@H]2CCC[C@@H]3[C@@]12C[C@@H](c1ccoc1)OC2=O`, the Potency result in test [1] and in test [2] was “inactive” throughout.
For `COc1cc(N2CCC(N3CCN(C)CC3)CC2)ccc1Nc1ncc(Cl)c(-c2c[nH]c3ccccc23)n1`, the Potency result in test [1] and in test [2] was “inactive” throughout.
In the case of `C=CC(C)(O)CC[C@H]1C(=C)CCC2[C@](C)(C(=O)O)CCC[C@@]21C` (stereo partly drawn), the Potency result in test [1] and in test [2] was “inactive” each time.
For `CN[C@H](C(=O)N[C@H](C(=O)N(C)[C@H](/C=C(\C)C(=O)O)C(C)C)C(C)(C)C)C(C)(C)c1ccccc1`, the Potency entry in test [1] and in test [2] was “inactive” each time.
Consider `C=C1CCC2C(C)(C)C(O)CCC2(C)C1CCC(C)CCOC(C)=O` (stereo not drawn), for which, in test [1], the Potency was 22.4 µM (active). Also, in test [2], the Potency result is “inactive”.
For `C=C1C(O)C(O)C2(CC3C(C)=CCC4C(C)(CO)CCCC34C)OC2C1O` (stereo not drawn), in that order: “inactive” and “inactive”.
For `C[C@@H]1COCCN1c1cc(C2(S(C)(=O)=O)CC2)nc(-c2cccc3[nH]ccc23)n1`, in that order: “inactive” and “inactive”.
For `COc1cc2ncnc(Nc3ccc(F)c(Cl)c3)c2cc1NC(=O)/C=C/CN1CCCCC1`, in that order: “inactive” and “inactive”.
As for `CCC(Nc1ncnc2nc[nH]c12)c1nc2cccc(F)c2c(=O)n1-c1ccccc1` (stereo not drawn), the Potency entry in test [1] and in test [2] was “inactive” in each case.
Consider `COc1c2c(c(C)c3c1C(=O)OC3)O[C@@]1(C)CCC3(C(C)(C)O)OC(=O)CC[C@]3(C)[C@H]1C2` (stereo partly drawn), for which the Potency result in test [1] and in test [2] was “inactive” throughout.
With `COc1cc2c(NC3CCN(CC4CCCCC4)CC3)nc(N3CCCN(C(C)C)CC3)nc2cc1OCCCN1CCCCC1`, the Potency result in test [1] and in test [2] was “inactive” throughout.
For the compound `CC(C)=CCC/C(C)=C/CC/C(C)=C/COC1OC(COC2OCC(OC3OCC(O)C(O)C3O)C(O)C2O)C(O)C(OC2OC(C)C(OC3OC(C)C(OC4OCC(OC5OC(C)C(O)C(O)C5O)C(O)C4O)C(O)C3O)C(O)C2O)C1O` (stereo not drawn), the activity change, negative = inhibition in test [1] was 15.4% [at 19.1 µM]; in test [2], -0.102% [at 10.7 µM].
For `CC(C)c1nc(-c2ccc(NC(=O)Nc3cccc(C(F)(F)F)c3)c3ccccc23)c2c(N)nccn12`, the Potency result in test [1] and in test [2] was “inactive” each time.
As for `CC1CC(C(O)C(C)(C)O)OC2CC3(C)C4(C)CCC5C(C)(C)C(=O)CCC5(C)C4CCC3(O)C12O` (stereo not drawn), the Potency result in test [1] and in test [2] was “inactive” in each case.
As to `CC(C)=CCC[C@](C)(O)[C@H]1CC[C@]2(C)[C@@H]1[C@H](O)CC1[C@@]3(C)CC[C@H](O)C(C)(C)C3[C@@H](O[C@@H]3O[C@H](CO)[C@@H](O)[C@H](O)[C@H]3O[C@@H]3OC[C@@H](O)[C@H](O)[C@H]3O)C[C@]12C` (stereo partly drawn), the Potency entry in test [1] and in test [2] was “inactive” in each case.
As for `NC1(C(=O)NC(CCO)c2ccc(Cl)cc2)CCN(c2ncnc3[nH]ccc23)CC1` (stereo not drawn), the Potency entry in test [1] and in test [2] was “inactive” in each case.
Take `CC1(C)CC[C@]2(C(=O)O[C@@H]3O[C@H](CO)[C@@H](O)[C@H](O)[C@H]3O)CC[C@]3(C)C(=CCC4[C@@]5(C)CC[C@H](O[C@@H]6O[C@H](C(=O)O)[C@@H](O)[C@H](O[C@@H]7O[C@H](CO)[C@H](O)[C@H](O)[C@H]7O)[C@H]6O)C(C)(C)C5CC[C@]43C)C2C1` (stereo partly drawn): the Potency result in test [1] and in test [2] was “inactive” in each case.
In the case of `Cc1ccc(NC(=O)C(=O)NC2CC(C)(C)NC(C)(C)C2)cc1`, the Potency entry in test [1] and in test [2] was “inactive” in each case.
For the compound `CC1(C)CC[C@]2(C(=O)O[C@@H]3O[C@H](CO[C@@H]4O[C@H](CO)[C@@H](O)[C@H](O)[C@H]4O[C@@H]4O[C@H](CO)[C@H](O)[C@H](O)[C@H]4O)[C@@H](O)[C@H](O[C@@H]4O[C@H](CO)[C@@H](O)[C@H](O)[C@H]4O)[C@H]3O)CC[C@]3(C)C(=CCC4[C@@]5(C)CC[C@H](O[C@@H]6OC[C@@H](O)[C@H](O)[C@H]6O)[C@@](C)(C(=O)O)C5CC[C@]43C)[C@@H]2C1` (stereo partly drawn), the activity change, negative = inhibition in test [1] was 20.2% [at 19.1 µM]; in test [2] it was -4.93% [at 10.7 µM].
Regarding `C/C=C(\C)C(=O)OCC1OC(OC2OC(COC(=O)/C(C)=C/C)C(OC3OC(CO)C(OC(=O)/C(C)=C/C)C(OC(=O)/C(C)=C/C)C3O)C(O)C2O)C(O)C(O)C1OC1OC(CO)C(OC(=O)/C(C)=C/C)C(OC(=O)/C(C)=C/C)C1O` (stereo not drawn), the Potency result in test [1] and in test [2] was “inactive” throughout.
On to `CC(O)(CC(=O)O)CC(=O)OCc1ccc(O[C@@H]2O[C@H](CO)[C@@H](O)[C@H](O)[C@H]2O)cc1` (stereo partly drawn), for which the Potency result in test [1] and in test [2] was “inactive” in each case.
As to `CO[C@H]1O[C@@H]2O[C@]3(C)CC[C@H]4[C@H](C)CC[C@@H]([C@H]1C)[C@@]24OO3`, the Potency result in test [1] and in test [2] was “inactive” in each case.
As to `OCCc1ccc(O[C@@H]2O[C@H](CO)[C@@H](O)[C@H](O)[C@H]2O)cc1`, the Potency result in test [1] and in test [2] was “inactive” throughout.
For the compound `Cc1cccc(Oc2cnc(=O)[nH]c2)c1`, the Potency result in test [1] and in test [2] was “inactive” throughout.
Regarding `O=C(O)Cc1cn(C2OCC(O)C(O)C2O[C@@H]2O[C@H](CO)[C@@H](O)[C@H](O)[C@H]2O)c2ccccc12` (stereo partly drawn), the Potency result in test [1] and in test [2] was “inactive” throughout.
